ALOX12 inhib = blocks human 12-lipoxygenase activity; P18054; Potency, µM (titrated, usually from 57.1 µM), for the others: at the highest dose activity change, negative = inhibition, actives largely listed as inhibitors; purified 12-hLO, xylenol orange hydroperoxide absorbance; 150,000 compounds, 0.12% hits; active = well fitted inhibition curve with a large enough effect; inconclusive = small, poorly fitted or top-dose-only effect; note: potency is the fitted concentration of half-maximal effect; nearly all actives have a fitted effect of over 55% in size
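Purified human 12hLO (150 nM), preincubated 15 min with compound, then 40 uM arachidonic acid for 30 min, room temperature, Hepes pH 7.0 with 0.01% Triton X-100. Hydroperoxide detected by ferrous iron/xylenol orange; 573/405 nm absorbance ratio gives reaction progress.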
ALDH1A1 block = blocks purified human ALDH1A1 activity | P00352 | Purified ALDH1A1, NADH fluorescence, propionaldehyde substrate | Potency, µM (top dose mostly 75.3 µM), for inactives: top-dose activity, negative = inhibition, actives largely listed as inhibitors | 220,000 compounds, 7.3% hits;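 note: potency is the fitted concentration of half-maximal effect; plate controls were no enzyme wells and a reference inhibitor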
Target sequence (P00352 whole entry, looked up): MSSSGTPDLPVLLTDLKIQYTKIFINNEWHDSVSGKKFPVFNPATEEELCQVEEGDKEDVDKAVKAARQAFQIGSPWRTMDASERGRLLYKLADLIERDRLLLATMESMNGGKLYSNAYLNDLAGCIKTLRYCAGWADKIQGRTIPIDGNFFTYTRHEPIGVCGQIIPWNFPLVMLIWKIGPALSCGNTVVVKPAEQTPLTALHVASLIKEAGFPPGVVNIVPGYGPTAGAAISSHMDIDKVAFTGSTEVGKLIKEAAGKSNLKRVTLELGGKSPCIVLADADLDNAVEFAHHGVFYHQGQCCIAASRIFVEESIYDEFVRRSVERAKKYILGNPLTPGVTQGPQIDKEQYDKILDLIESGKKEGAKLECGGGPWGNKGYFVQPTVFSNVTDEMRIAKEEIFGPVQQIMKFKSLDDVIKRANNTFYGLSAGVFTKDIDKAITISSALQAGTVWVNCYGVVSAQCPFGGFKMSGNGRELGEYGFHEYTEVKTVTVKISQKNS
Lamin A splicing = changes lamin A minigene splicing in HeLa cells; HeLa LMNA splicing GFP/RFP minigene ratio, 48 h; Potency, µM (top dose mostly 46.1 µM), for the others: top-dose ratio change, negative = inhibition, actives largely listed as inhibitors; 200,000 compounds, 0.01% hits; active = well fitted inhibition curve with a large enough effect in the signal ratio, with a control signal flat, not every such curve was filed as active; inconclusive = small, poorly fitted or top-dose-only effect, or effect the other way, or a change in a side signal; the % refers to the signal ratio; note: potency is the fitted concentration of half-maximal effect
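S3 HeLa cells stably expressing lamin A-EGFP splicing minigene plus DsRed2, 600 cells/well, 48 h compound exposure at 37C. Laser-scanning cytometry; analysed as GFP (500-530 nm)/RFP (575-640 nm) total intensity ratio; 0.5% DMSO vehicle.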
PNC assembly inh = inhibitors of perinucleolar compartment assembly; PC3M PTB-GFP, PNC prevalence imaging, 16 h; stronger effect = lower value; activity change (PNC), negative = inhibition, % at 10 µM; AID 2417; 140,000 compounds, 3.1% hits;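 active = readout at or below -70, meaning at least 70% loss of cells showing the perinucleolar compartment, a nuclear body marking cancer cells; inconclusive = readout between -30 and a set limit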;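 note: plate controls were DMSO wells for no effect and camptothecin positive control wells for full effect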
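PC3M cells stably expressing PTB-GFP, 750–1000 cells/well, treated 16 h at 37 °C with compound (23 nl of library stock), in duplicate. After paraformaldehyde fixation and Hoechst stain, imaged at 20x; PNC prevalence scored by image analysis.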
HPGD block = blocks human HPGD enzyme activity | Potency, µM, without a hit: top-dose activity change, negative = inhibition, usual class: inhibitors | purified HPGD, NADH fluorescence kinetic, PGE2 substrate | P15428 | 150,000 compounds, 4.3% hits; note: potency is the fitted concentration of half-maximal effect
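20 nM HPGD preincubated 15 min at room temperature with compound in 50 mM Tris-HCl pH 8, 0.01% Tween 20. Started with 1 mM NAD+ and 30 uM prostaglandin E2; NADH fluorescence (360/450 nm) read 5 times over 30-s intervals, last minus first.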
* = called active by the depositor; ? = inconclusive; / = no result shown; [ ] = remark or other dose. Compounds with a hit are over-represented: about 10% of the library has one in this group of screens. Unless noted, calls come from the whole dose curve; as a rule, active = well fitted inhibition curve with a large enough effect (not every such curve was filed as active); inconclusive = small, poorly fitted or top-dose-only effect, or another doubt; inactive = no such curve, though single readings can be large or run the other way. Unless noted, % is set by controls: 0 for no effect and ±100 for the full control effect.

SMILES	ALOX12 inhib	ALDH1A1 block	Lamin A splicing	PNC assembly inh	HPGD block
CCc1ccc(NC(=O)c2cnn(-c3c(C)cccc3C)c2C2CCN(C(=O)OC(C)(C)C)CC2)cc1	/	/	-12%[46 µM]	/	/
CCOc1ccc(C(=O)NC(=S)NC2CCCC2)cc1[N+](=O)[O-]	28µM*	13µM*	?	?	-11%
CCCCN(C)S(=O)(=O)c1ccc(C(=O)N=c2sc3cc(NC(C)=O)ccc3n2C)cc1	0%	13%	-4%	-94*	-26%
CCCCCCCC/C=C\CCCCCCCC(=O)NCCCC(=O)O	5%	10%	/	/	-1%
CCC(C)C(=O)OC1CC(O)C=C2C=CC(C)C(CCC(O)CC(O)CC(=O)O)C21 (stereo unspecified)	1%	-1%	?	/	-9%
Cc1ccccc1CNC(=O)CN(c1cccc(C)c1C)S(C)(=O)=O	/	/	-10%[46 µM]	/	/
Cn1cccc1C(=O)NC(=O)CSc1cccc[n+]1[O-]	-5%	?	4%	-95*	-28%
CCOc1ccc(C(=O)NC(=S)Nc2ccccc2N2CCCCC2)cc1[N+](=O)[O-]	-4%	?	?	28	-19%
CC1(C)CC(=O)C2=C(C1)N(c1ccc(F)cc1)C(=O)NC2(C(F)(F)F)C(F)(F)F	-3%	10µM*	-12%	20	-7%
O=C1C2CC=C(Cl)CC2C(=O)N1CC1OCCc2ccccc21 (stereo unspecified)	-9%	?	-1%	-6	-20%
Cc1ccc(S(=O)(=O)NNC(=O)c2sccc2-n2cccc2)cc1	-9%	10µM*	2%	?	-7%
CCc1ccc(N2CC(C(=O)Nc3cc(C)on3)CC2=O)cc1 (stereo unspecified)	/	-4%	/	/	/
CC(C)C1C(C#N)=C(N)SC(N)=C1C#N	-3%	8.9µM*	11%	?	?
Cc1ccccc1C(=O)NC(=S)NCCc1ccccc1	?	11µM*	8%	-9	-7%
CC(=O)c1ccc(NC(=S)NCCc2ccc(S(N)(=O)=O)cc2)cc1	/	?	17%[46 µM]	/	/
CCN1C(=O)CSc2ccc(C(=O)NC3CCCCC3)cc21	-6%	13µM*	0%	?	-4%
CCN1C(=O)c2cccc3c(S(=O)(=O)N(C(=O)c4ccncc4)c4ccc(OC)cc4)ccc1c23	0%	?	?	-85*	?
Cn1cc(/C=C2/SC(=O)N(c3ccccc3)C2=O)c2ccccc21	4%	13%	1%	68	-9%
COc1ccc(C(=O)Nc2nnc(SCc3cc(=O)n4cccc(C)c4n3)s2)cc1	/	/	2%[46 µM]	/	/
CC1=NN(C(=O)c2c(Br)c(C)nn2C)C(O)(C(F)(F)F)C1 (stereo unspecified)	2%	-3%	-11%	-16	-16%
Cc1cc(C)c(C#N)c(Sc2ccccc2N)n1	/	25µM*	-12%[1.84 µM]	/	/
COc1ccc(-n2cc(CN(C)C(C)c3ccncn3)c(-c3cccc(F)c3)n2)cc1 (stereo unspecified)	/	25µM*	/	/	/
O=C(CC1Sc2ncnn2C1=O)Nc1ccc(Br)cc1 (stereo unspecified)	-13%	7.9µM*	?	1	16µM*
Cc1ccc(S(=O)(=O)NCc2c(-c3ccccc3)noc2C)cc1	/	4µM*	/	/	/
Cc1ccc(NC(=O)c2cnc(SCC(=O)N3CCOCC3)n(C)c2=O)cc1	/	/	-7%[46 µM]	/	/
SMILES	ALOX12 inhib	ALDH1A1 block	Lamin A splicing	PNC assembly inh	HPGD block
COc1cc([N+](=O)[O-])c(OC)cc1SCc1n[nH]c(=S)n1-c1ccc(F)cc1	/	2.2µM*	/	/	/
CC12CN(S(=O)(=O)c3ccccc3)CC(C)(CN(S(=O)(=O)c3ccccc3)C1)C2	0%	4%	11%	-113*	-12%
CC(=O)OCC1OC(n2cnc3c(=O)[nH]cnc32)C(OC(C)=O)C1OC(C)=O (stereo unspecified)	0%	3%	-3%	/	-11%
CCOC(=O)C1CCN(C(=O)CSc2n[nH]c(-c3ccccc3)n2)CC1	/	/	6%[46 µM]	/	/
Cc1c(C(=O)N2CCCCC2)nnn1-c1nonc1N	1%	7.9µM*	-1%	?	16µM*
CCOC(=O)c1c(NC(=O)CC)sc(C(=O)N2CCCCC2)c1C	0%	?	-3%	61	28µM*
CN(CCOC(=O)c1ccc2c(c1)OCCO2)Cc1ccccc1	1%	8%	-2%	-25	-5%
CC(C)CC(c1nnnn1Cc1ccccc1)N1CCN(C(=O)c2ccco2)CC1 (stereo unspecified)	-4%	25µM*	1%	-17	0%
O=S(=O)(Nc1ccc(Cl)cc1)c1ccc(N2CCOCC2)c(NC(=S)NCCN2CCOCC2)c1	/	8.9µM*	/	/	/
Cc1ccc(C2CC(=O)NC(SCc3ccccc3)=C2C#N)o1 (stereo unspecified)	?	-103%	25%	-26	22µM*
Cn1c(-c2cc(Br)ccc2O)n[nH]c1=S	-6%	3%	9%	?	14µM*
Cc1ccc(S(=O)(=O)CNC(=S)c2ccc3ccccc3c2)cc1	?	?	7%	67	-13%
O=C(c1ccco1)N1CCN(C(c2ccc(Cl)cc2)c2nnnn2CC2CCCO2)CC1 (stereo unspecified)	-8%	?	6%	5	-7%
CCCCN(C)C(=O)c1nc2ccccn2c1CN1CCN(c2ccccn2)CC1	/	-1%	/	/	/
CCc1nc2c(nnn2Cc2ccc(F)cc2)c(=O)[nH]1	6%	-8%	9%	?	14µM*
COCCOC(=O)C1=C(C)NC(=O)NC1c1ccc(-c2cc(Cl)ccc2Cl)o1 (stereo unspecified)	/	3.2µM*	0%[46 µM]	/	/
CC(C)C(OC(=O)c1ccco1)C(=O)NCc1ccccc1 (stereo unspecified)	-6%	0%	-5%	?	13µM*
CC(C)(C)C(=O)Cn1ncc(N2CCCC2)c(Br)c1=O	-1%	-1%	0%	39	-6%
O=C(O)C1CCN(S(=O)(=O)c2ccc(Oc3ccccc3)cc2)CC1	-2%	22%	?	-83*	-1%
COc1cc2c(cc1OC)[C@@H]1CC(=O)[C@@H](CC(C)C)CN1CC2	3%	?	/	/	?
CC12CCC(c3c(CO)nn(-c4ccccc4)c31)C2(C)C (stereo unspecified)	1%	?	0%	?	0%
CCOC(=O)c1[nH]cnc1C(=O)Nc1cccc(OC)c1	/	/	6%[46 µM]	/	/
Cc1ccc(S(=O)(=O)C(CNC(=O)C(=O)NCCc2ccc(Cl)cc2)c2cccs2)cc1 (stereo unspecified)	/	/	5%[46 µM]	/	/
CCC(=O)NC(=S)NNC(=O)COc1ccc(Br)cc1	/	24µM*	14%[46 µM]	/	/
NC(N)=NS(=O)(=O)c1ccc(NC(=S)NC(=O)c2sc3ccccc3c2Cl)cc1	0%	?	-1%	?	-7%
Cc1onc(-c2c(F)cccc2Cl)c1C(=O)N1CCN(S(C)(=O)=O)CC1	7%	-7%	-9%	-3	-9%
S=C(NCC1CCCO1)Nc1ccc(Cl)cc1Cl (stereo unspecified)	3%	-5%	-5%	?	28µM*
